# Inconclusive results are not listed. Values without a mark were called inactive. Calls of active or inactive are those of the source. Calls follow the shape of the dose curve; as a rule, active = well fitted curve in the direction sought with a large enough effect in the repeat runs; inconclusive = weak or mixed curves; inactive = no such curve, though single readings can be large; an effect the other way counts as inactive or inconclusive.
# Assay: A CellTox Green Cytotoxicity Assay to monitor cytotoxicity in HepG2 cells - 24 hour (AID 1224878); also: nearly all actives have a fitted effect of over 45% in size
# Settings: CellTox Green fluorescence; series mostly up to 76.8 µM; cytotoxicity: at the top concentration
# Method in brief: (§1)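 Read-out is fluorescence of a cyanine dye excluded from live cells that stains DNA of dead HepG2 cells, with signal proportional to cytotoxicity. Plates were read at 0, 8, 16, 24, 32 and 40 h after compound addition.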
# % is scaled to controls: 0 for no effect and ±100 for the full control effect; potency is read from the fitted curve at half-maximal effect.
Structure (SMILES),cytotoxicity,Potency
C=CC(=O)NCOCC(C)C,-3.69%,
CC(C)C(OC(=O)c1ccccc1)C(C)(C)COC(=O)c1ccccc1 (centres undefined),-2.35%,
C=CCNc1nc(NCC=C)nc(N2CCN(C(c3ccc(F)cc3)c3ccc(F)cc3)CC2)n1,-18.8% [at 35.3 µM],
CCCCN(CCCC)C(=S)SSC(=S)N(CCCC)CCCC,10.9%,
Fc1ccccc1[C@@H](F)COC1CCC(Nc2ncnc3[nH]ncc23)CC1 (some centres undefined),11.6%,
CC1=CC(O)CC(C)(C)C1 (centres undefined),6.36%,
O=c1[nH]c2ccc(S(=O)CCN3CCC(Cc4ccc(F)cc4)CC3)cc2o1 (centres undefined),7.79%,
CCOC(=O)N1CCC(n2c(=O)[nH]c3cc(Cl)ccc32)CC1,-1.35% [at 35.3 µM],
NC(=O)N(O)[C@@H]1C=C[C@H](Oc2cccc(Oc3ccc(F)cc3)c2)C1,,38.9 µM (active)
CCCCC(CC)C(=O)OCCOCCOCCOCCOC(=O)C(CC)CCCC (centres undefined),0.747%,
O=[N+]([O-])c1cccc(S(=O)(=O)NCCNS(=O)(=O)c2cccc([N+](=O)[O-])c2)c1,-2.86% [at 35.3 µM],
CC(C)(C)C(=O)O,1.77%,
C(=C\c1ccccc1)/CN1CCN(C(c2ccccc2)c2ccccc2)CC1,16.6% [at 35.3 µM],
COc1cc2ncnc(Nc3ccc(F)c(Cl)c3)c2cc1OCCCN1CCOCC1,,23.9 µM (active)
CC1CC(=O)NN=C1c1ccc(NCC(C)(C)NCC(O)COc2cc(Cl)ccc2C#N)cc1 (centres undefined),-9.06% [at 35.3 µM],
CC(CCc1ccc2c(c1)OCO2)NN (centres undefined),0.996% [at 35.3 µM],
CCCCCCCCCOC(C)=O,-5.4%,
O=C(CCC1CCN(Cc2ccccc2)CC1)c1ccc2c(c1)NCCCC2,21.9% [at 35.3 µM],

Structure (SMILES),cytotoxicity,Potency
CCCCCCOC(=O)C(C)C,-13.6%,
CCCOC(=O)c1ccc(C(=O)OCCC)nc1,6.02%,
CO/N=C1\CN(c2nc3c(cc2F)c(=O)c(C(=O)O)cn3C2CC2)CC1CN (centres undefined),-8.95% [at 35.3 µM],
CCCCCCCCCCCC[N+](C)(C)CCCS(=O)(=O)[O-],25.7%,
C/C=C/C=C/CCCCCCCO,7.14%,
CCOC(=O)CC(=O)C(=O)OCC,-0.133%,
O=C1NCCN1,-0.0703%,
Nc1nccs1,-1.99%,
Cc1ccc(Nc2nccc(N(C)c3ccc4c(C)n(C)nc4c3)n2)cc1S(N)(=O)=O,0.859% [at 35.3 µM],
O=S1OCCO1,-0.731%,
CC1CC(O)CC(C)(C)C1 (centres undefined),9.56%,
CCCCC(=O)O[C@]1(C(=O)CO)[C@@H](C)C[C@H]2[C@@H]3CCC4=CC(=O)C=C[C@]4(C)[C@@]3(F)[C@@H](O)C[C@@]21C,20.8%,
CC(=O)[C@H]1CC[C@H]2[C@@H]3C[C@H](C)C4=CC(=O)CC[C@]4(C)[C@H]3[C@@H](O)C[C@]12C,2.86% [at 35.3 µM],
CNC(=O)N(c1ccccc1)c1ccccc1,8.89%,
CC(=O)OCC(=O)[C@H]1CC[C@H]2[C@@H]3CCC4=CC(=O)CC[C@]4(C)[C@H]3CC[C@]12C,1.29% [at 35.3 µM],
CCCC1C(CC)=CC(CC)=CN1c1ccccc1 (centres undefined),6.6%,
C1COCO1,0.641%,
O=C(c1ccc(O)cc1)c1ccc(Cl)cc1,-0.912%,

# Assay: A CellTox Green Cytotoxicity Assay to monitor cytotoxicity in HepG2 cells - 40 hour (AID 1224879); also: nearly all actives have a fitted effect of over 40% in size
# Settings: CellTox Green fluorescence; series mostly up to 76.8 µM; cytotoxicity increase: at the top concentration
# Method in brief: as §1
Structure (SMILES),cytotoxicity increase,Potency
C=CC(=O)NCOCC(C)C,-1.25%,
CC(C)C(OC(=O)c1ccccc1)C(C)(C)COC(=O)c1ccccc1 (centres undefined),-2.35%,
C=CCNc1nc(NCC=C)nc(N2CCN(C(c3ccc(F)cc3)c3ccc(F)cc3)CC2)n1,-13.7% [at 35.3 µM],
CC1=CC(O)CC(C)(C)C1 (centres undefined),3.11%,
CCOC(=O)N1CCC(n2c(=O)[nH]c3cc(Cl)ccc32)CC1,-4.9% [at 35.3 µM],
CCCCC1C(=O)N(c2ccccc2)N(c2ccc(O)cc2)C1=O (centres undefined),,10.7 µM (active)
CC(C)(C)C(=O)O,1.43%,
CC(CCc1ccc2c(c1)OCO2)NN (centres undefined),0.146% [at 35.3 µM],
O=C(N[C@@H](c1ccccc1)[C@@H]1CCCCN1)c1cccc(C(F)(F)F)c1Cl,,34.7 µM (active)
CCCCCCCCCOC(C)=O,-3.21%,
CCCCCCOC(=O)C(C)C,-11.4%,
CCCOC(=O)c1ccc(C(=O)OCCC)nc1,9.81%,
CO/N=C1\CN(c2nc3c(cc2F)c(=O)c(C(=O)O)cn3C2CC2)CC1CN (centres undefined),-6.98% [at 35.3 µM],
CCCCCCCCCCCC[N+](C)(C)CCCS(=O)(=O)[O-],24.3%,
CCOC(=O)CC(=O)C(=O)OCC,21.2%,
O=C1NCCN1,-4.46%,
Nc1nccs1,-1.85%,
Cc1ccc(Nc2nccc(N(C)c3ccc4c(C)n(C)nc4c3)n2)cc1S(N)(=O)=O,-3.44% [at 35.3 µM],
O=S1OCCO1,-3.83%,
CC1CC(O)CC(C)(C)C1 (centres undefined),5.18%,
CCCCC(=O)O[C@]1(C(=O)CO)[C@@H](C)C[C@H]2[C@@H]3CCC4=CC(=O)C=C[C@]4(C)[C@@]3(F)[C@@H](O)C[C@@]21C,18.4%,
CNC(=O)N(c1ccccc1)c1ccccc1,11.6%,
CCCC1C(CC)=CC(CC)=CN1c1ccccc1 (centres undefined),5.44%,
C1COCO1,0.113%,
O=C(c1ccc(O)cc1)c1ccc(Cl)cc1,-0.158%,

# Assay: qHTS RealTime-Glo MT Cell Viability Assay in HEK293 cells - 0 hour (AID 1224880); also: nearly all actives have a fitted effect of over 45% in size; as to activity change, negative = cytotoxicity: top concentration of the series differs between compounds
# Settings: RealTime-Glo luminescence; series mostly up to 76.8 µM; activity change, negative = cytotoxicity: at the top concentration
# Method in brief: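 Cells were seeded together with NanoLuc luciferase and a prosubstrate that viable cells reduce to a luciferase substrate. After a 5 h incubation at 37 C/5% CO2, compounds were added and luminescence was measured repeatedly during 40 h of treatment.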
Structure (SMILES),"activity change, negative = cytotoxicity",Potency
C=CC(=O)NCOCC(C)C,-1.09%,
CC(C)C(OC(=O)c1ccccc1)C(C)(C)COC(=O)c1ccccc1 (centres undefined),0.965%,
C=CCNc1nc(NCC=C)nc(N2CCN(C(c3ccc(F)cc3)c3ccc(F)cc3)CC2)n1,-9.78% [at 35.3 µM],
CCCCN(CCCC)C(=S)SSC(=S)N(CCCC)CCCC,-3.91%,
Fc1ccccc1[C@@H](F)COC1CCC(Nc2ncnc3[nH]ncc23)CC1 (some centres undefined),-19.2%,
CC1=CC(O)CC(C)(C)C1 (centres undefined),2.55%,
O=c1[nH]c2ccc(S(=O)CCN3CCC(Cc4ccc(F)cc4)CC3)cc2o1 (centres undefined),-0.629%,
CCOC(=O)N1CCC(n2c(=O)[nH]c3cc(Cl)ccc32)CC1,2.33% [at 35.3 µM],
NC(=O)N(O)[C@@H]1C=C[C@H](Oc2cccc(Oc3ccc(F)cc3)c2)C1,6.33%,
CCCCC(CC)C(=O)OCCOCCOCCOCCOC(=O)C(CC)CCCC (centres undefined),4.38%,
O=[N+]([O-])c1cccc(S(=O)(=O)NCCNS(=O)(=O)c2cccc([N+](=O)[O-])c2)c1,18.7% [at 35.3 µM],
CCCCC1C(=O)N(c2ccccc2)N(c2ccc(O)cc2)C1=O (centres undefined),-24.6% [at 35.3 µM],
CC(C)(C)C(=O)O,9.78%,
C(=C\c1ccccc1)/CN1CCN(C(c2ccccc2)c2ccccc2)CC1,12.6% [at 35.3 µM],
CC1CC(=O)NN=C1c1ccc(NCC(C)(C)NCC(O)COc2cc(Cl)ccc2C#N)cc1 (centres undefined),18.9% [at 35.3 µM],
CC(CCc1ccc2c(c1)OCO2)NN (centres undefined),5.26% [at 35.3 µM],
CCCCCCCCCOC(C)=O,12.8%,
O=C(CCC1CCN(Cc2ccccc2)CC1)c1ccc2c(c1)NCCCC2,6.05% [at 35.3 µM],
CCCCCCOC(=O)C(C)C,0.813%,

Structure (SMILES),"activity change, negative = cytotoxicity",Potency
CCCOC(=O)c1ccc(C(=O)OCCC)nc1,-14.3%,
CO/N=C1\CN(c2nc3c(cc2F)c(=O)c(C(=O)O)cn3C2CC2)CC1CN (centres undefined),-5.87% [at 35.3 µM],
CCCCCCCCCCCC[N+](C)(C)CCCS(=O)(=O)[O-],24.9%,
C/C=C/C=C/CCCCCCCO,-9.69%,
CCOC(=O)CC(=O)C(=O)OCC,4.4%,
O=C1NCCN1,-0.568%,
Nc1nccs1,-0.614%,
Cc1ccc(Nc2nccc(N(C)c3ccc4c(C)n(C)nc4c3)n2)cc1S(N)(=O)=O,2.56% [at 35.3 µM],
O=S1OCCO1,17.6%,
CC1CC(O)CC(C)(C)C1 (centres undefined),-0.816%,
CCCCC(=O)O[C@]1(C(=O)CO)[C@@H](C)C[C@H]2[C@@H]3CCC4=CC(=O)C=C[C@]4(C)[C@@]3(F)[C@@H](O)C[C@@]21C,-22.6%,
CC(=O)[C@H]1CC[C@H]2[C@@H]3C[C@H](C)C4=CC(=O)CC[C@]4(C)[C@H]3[C@@H](O)C[C@]12C,,1.69 µM (active)
CC(=O)Oc1ccc2c(c1)CC[C@@H]1[C@@H]2CC[C@]2(C)[C@@H](O)CC[C@@H]12,-6.11% [at 35.3 µM],
CNC(=O)N(c1ccccc1)c1ccccc1,7.83%,
CC(=O)OCC(=O)[C@H]1CC[C@H]2[C@@H]3CCC4=CC(=O)CC[C@]4(C)[C@H]3CC[C@]12C,,9.52 µM (active)
CCCCCCCCCCCC[N+](C)(C)CC(=O)[O-],18.4%,
CCCC1C(CC)=CC(CC)=CN1c1ccccc1 (centres undefined),-6.12%,
C1COCO1,-2.38%,
O=C(c1ccc(O)cc1)c1ccc(Cl)cc1,4%,

# Source: PubChem BioAssay (Tox21)
